Where “and” joins values, the source holds several entries; their conditions need not be identical. Identical values can stand only once. Records with an inconclusive call do not appear. Unmarked numbers belong to inactive results. Calls of active or inactive are those of the source. The call rests on the fitted dose curve; in most records, active means well fitted cell-killing curve with a large enough effect; inconclusive means small, poorly fitted or top-dose-only effect, or effect the other way; inactive means no such curve, though single readings can be large or run the other way.
Potency means the concentration at half of the fitted maximal effect.

The nature of this test: Viability qHTS for spleen associated tyrosine kinase inhibitor (SYKi) drug resistant MV4-11 cells (AID 1963824). Further: nearly all actives have a fitted effect of over 35% in size. To be noted: SYKi-resistant MV4-11 viability, CellTiter-Glo, 72 h; series mostly up to 45 µM; viability, % of control: at the top concentration. In short, it runs like this: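 CellTiter-Glo luminescence, read 10 min after reagent addition, reports viability after a 72 hr compound exposure. Cells are an MV4-11 line made resistant to SYK inhibition, seeded at 500 per well onto compound-containing plates.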
Take `CC1CCN(C(c2ccc(F)cc2)c2ccc(C(C)C(=O)O)cc2-c2ccc(C(F)(F)F)cc2)CC1` (stereo unspecified): the Potency was 6.51 µM (active).
On to `COC(=O)C1=CO[C@@H](O[C@@H]2O[C@H](CO)[C@@H](O)[C@H](O)[C@H]2O)[C@@H]2[C@@H](C)[C@@H](O)C(O)[C@H]12` (stereo partly specified), for which the “viability, % of control” value is 115% [at 17.3 µM].
For the compound `C=C(CO[C@@H]1O[C@H](CO[C@@H]2OC[C@](O)(CO)[C@H]2O)[C@@H](O)[C@H](O)[C@H]1O)C1Cc2cc(C(C)=O)ccc2O1` (stereo partly specified), the “viability, % of control” value was 85.9% [at 17.3 µM].
For the compound `COc1cccc(-c2ccc([C@@H](Oc3cc(-c4ccc(C[C@H](N)C(=O)O)cc4)nc(N)n3)C(F)(F)F)cc2)c1`, the Potency is 20.6 µM (active).
Regarding `CCCCCCCOc1cc2c(cc1/C(C)=C/c1ccc(C(=O)O)cc1)C(C)(C)CCS2(=O)=O`, the Potency is 11.6 µM (active).
On the same count and under the same terms, next, `CNC(=O)c1ccccc1Sc1ccc2c(/C=C/c3ccccn3)n[nH]c2c1`: 8.41 µM (active) and 1.3 µM (active) and 3.32 µM (active).
Take `CC(=O)c1ccc(O[C@@H]2O[C@H](CO)[C@@H](O)[C@H](O)[C@H]2O)cc1`: the “viability, % of control” value is 84.4%.
With `CC(C)(c1ccc(O)cc1)c1ccc(O)cc1`, the Potency was 27.9 µM (active).
As to `O[C@@](Cc1ncc(CC2(C(F)(F)F)CC2)[nH]1)(c1ccc(-n2cccn2)cc1)C(F)(F)F`, the Potency was 14.6 µM (active).
On the same count and under the same terms, next, `C=C1CC2C3(C)C(O)CC(=O)C(C)(C)C3C(O)C(OC(C)=O)C2(C)C2C(=O)OC(C)(C(=O)OC)C(=O)C12C` (stereo unspecified): 6.32 µM (active).
Take `COC(=O)[C@@]1(C)CC[C@]2(C(=O)O[C@@H]3O[C@H](CO)[C@@H](O)[C@H](O)[C@H]3O)CC[C@]3(C)C(=CCC4[C@@]5(C)CC[C@H](O[C@@H]6O[C@H](C(=O)O)[C@@H](O)[C@H](O)[C@H]6O)C(C)(C)C5CC[C@]43C)[C@@H]2C1` (stereo partly specified): the viability, % of control is 81.9% [at 9.25 µM].

The values above are taken from PubChem BioAssay (NCATS).
